The values that follow come from PMC10668032, “Altered binding affinity of SIX1-Q177R correlates with enhanced WNT5A and WNT pathway effector expression in Wilms tumor”.

The full ranking holds about 33,000 sequences; the median of “e-score” is about -0.05, and the highest 2% start at about 0.38. This excerpt belongs to a sample that is enriched for the highest values.

This assay has as its target T1, SIX1-Q177R homeodomain (human, UniProt Q15475 108-198, Q177R).
T1 sequence: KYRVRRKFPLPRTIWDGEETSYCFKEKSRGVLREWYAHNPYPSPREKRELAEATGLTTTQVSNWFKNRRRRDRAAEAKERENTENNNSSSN
Nature of the assay: universal protein binding microarray; Universal all-10-mer PBM (8x60K, AMADID 030236), 300 nM GST-tagged protein, Alexa Fluor 488 anti-GST; buffer, salt, pH and temperature not stated (as in Berger); high values mean tight binding. To be noted: protein: ivt; tags: N-terminal GST; dsDNA, one strand shown. The essentials: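 Duplicate protein binding microarrays (universal 'all 10-mer', 8×60K format) were incubated with GST-tagged homeodomains at 300 nM final concentration. Binding was quantified as 8-mer E-scores with the Universal PBM Analysis Suite.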
GTACGACA: the binding signal came out at 0.297 ± 0.0138 E-score.

On to CCCCATGA, for which the binding signal turned out to be 0.151 ± 0.00929 E-score.

Regarding AGACACTA, the binding signal stood at 0.343 ± 0.00686 E-score.

Take CACCGCTC: the binding signal was found to be 0.27 ± 0.013 E-score.

With GTGTGAAA, the binding signal was 0.356 ± 0.00667 E-score.

Regarding ACCAACTC, the binding signal was determined as 0.169 ± 0.01 E-score.

In the case of AACCTACA, the binding signal is 0.192 ± 0.0148 E-score.

For the sequence GTACACTA, the binding signal was found to be 0.432 ± 0.0136 E-score.

On to AACGGTGT, for which the binding signal was determined as 0.4669 ± 0.000509 E-score.

On to GAGTGACA, for which the binding signal is 0.242 ± 0.00566 E-score.

With ACGGTGTG, the binding signal amounted to 0.367 ± 0.0153 E-score.

Regarding GAGGTGCA, the binding signal stood at 0.192 ± 0.0287 E-score.

For the sequence GAGTCATA, the binding signal was found to be 0.184 ± 0.0258 E-score.

ACACCTTA: the binding signal was 0.456 ± 0.00729 E-score.

In the case of CAGCACCA, the binding signal came out at 0.182 ± 0.0218 E-score.

With CACCCATG, the binding signal turned out to be 0.34 ± 0.0139 E-score.

In the case of AGCAGGTG, the binding signal came out at 0.335 ± 0.0234 E-score.

For the sequence CGGGTGGA, the binding signal turned out to be 0.173 ± 0.033 E-score.

With TACCAACA, the binding signal worked out at 0.167 ± 0.0345 E-score.

For the sequence AACACAGT, the binding signal worked out at 0.158 ± 0.0584 E-score.

For the sequence ACCCGACT, the binding signal was determined as 0.207 ± 0.0388 E-score.

Turning to CACGCCCC, the binding signal amounted to 0.29 ± 0.0136 E-score.

With CTATAACA, the binding signal stood at 0.228 ± 0.0138 E-score.

For the sequence GGATCCGA, the binding signal was determined as 0.217 ± 0.0131 E-score.

Take CCCCCAAG: the binding signal came to 0.227 ± 0.0377 E-score.

As for GATACTCC, the binding signal amounted to 0.223 ± 0.00252 E-score.

Turning to ACTATCGA, the binding signal stood at 0.156 ± 0.0186 E-score.

ATCCACTC: the binding signal was found to be 0.203 ± 0.0237 E-score.

With ACTCCGGG, the binding signal was found to be 0.2895 ± 0.00256 E-score.

As for GTAACAGA, the binding signal amounted to 0.16 ± 0.00854 E-score.

In the case of CACGTGGA, the binding signal came out at 0.243 E-score.

In the case of ACACCGGA, the binding signal was 0.476 ± 0.00539 E-score.

GGGGCGTA: the binding signal came out at 0.159 ± 0.0113 E-score.

For the sequence CACGGGAG, the binding signal was 0.17 ± 0.0204 E-score.

For GAATACCC, the binding signal was 0.159 ± 0.00629 E-score.

Consider AGGGTAAC, for which the binding signal came to 0.176 ± 0.0073 E-score.

Take ACCTTACA: the binding signal was 0.192 ± 0.02 E-score.

Regarding GTGTAACA, the binding signal was found to be 0.445 ± 0.00891 E-score.

Turning to CAAACACC, the binding signal was 0.4485 ± 0.00209 E-score.

As for TCTACACA, the binding signal was 0.194 ± 0.0545 E-score.

As for ACACGACC, the binding signal turned out to be 0.4169 ± 0.00152 E-score.

For ACACTCTA, the binding signal was determined as 0.367 ± 0.0161 E-score.

As to ACACCAGA, the binding signal is 0.472 ± 0.00546 E-score.

In the case of CACCTCGA, the binding signal turned out to be 0.217 ± 0.0155 E-score.

As to ACACACCC, the binding signal amounted to 0.39 ± 0.0201 E-score.

With CGCGATAC, the binding signal was 0.254 ± 0.0107 E-score.

Consider AAGTACCC, for which the binding signal came out at 0.2054 ± 0.000912 E-score.

CACCCTAA: the binding signal was determined as 0.3263 ± 0.00228 E-score.

For AACGGGGT, the binding signal is 0.205 ± 0.0313 E-score.

As for CACTCGAC, the binding signal is 0.211 ± 0.00795 E-score.

Take AACCGGGT: the binding signal was determined as 0.218 ± 0.0414 E-score.

For the sequence AACCGTGT, the binding signal is 0.3792 ± 0.0033 E-score.

CACACGCA: the binding signal was 0.32 ± 0.022 E-score.

CCATTACA: the binding signal amounted to 0.162 ± 0.00552 E-score.

In the case of ACCGGAGG, the binding signal worked out at 0.183 ± 0.0608 E-score.

Regarding CACCATGG, the binding signal was 0.343 ± 0.0218 E-score.

On to CACCGTGC, for which the binding signal amounted to 0.3272 ± 0.00251 E-score.

Consider ATGGTATC, for which the binding signal was 0.3344 ± 0.0022 E-score.

For the sequence AATACACA, the binding signal is 0.188 ± 0.0145 E-score.

With AAGTCGTG, the binding signal is 0.169 ± 0.0361 E-score.

Turning to ACACCCCA, the binding signal was determined as 0.4705 ± 0.00327 E-score.

As for CACCCCGC, the binding signal was found to be 0.337 ± 0.0136 E-score.

For ACACTACG, the binding signal came out at 0.388 ± 0.00491 E-score.

Consider ATACCACG, for which the binding signal worked out at 0.216 ± 0.0275 E-score.

Regarding CACGCAAC, the binding signal was 0.227 ± 0.0168 E-score.

GGTGTATA: the binding signal turned out to be 0.458 ± 0.0157 E-score.

For GTACCCCA, the binding signal amounted to 0.247 ± 0.0214 E-score.

Consider GTACGCTA, for which the binding signal was determined as 0.153 ± 0.0129 E-score.

Take TATCGTCA: the binding signal turned out to be 0.211 ± 0.012 E-score.

GACAGGGC: the binding signal worked out at 0.162 ± 0.0431 E-score.

On to AACACAAC, for which the binding signal was determined as 0.176 ± 0.0727 E-score.

On to AGTCGCGA, for which the binding signal came to 0.189 ± 0.03 E-score.

Regarding GCCAACAC, the binding signal is 0.3693 ± 0.00257 E-score.

For the sequence CGCCGGCG, the binding signal is 0.192 ± 0.0602 E-score.

ACCCTCCA: the binding signal is 0.175 ± 0.00491 E-score.

For the sequence ACACCGTA, the binding signal was found to be 0.4704 ± 0.00388 E-score.

Consider CACCTGGG, for which the binding signal came to 0.2794 ± 0.00115 E-score.

As for CCCCAACA, the binding signal was found to be 0.278 ± 0.00752 E-score.

GGTTGCAC: the binding signal came to 0.183 ± 0.0188 E-score.

Turning to GTGTCCCA, the binding signal was determined as 0.442 ± 0.019 E-score.

Take CTTGGGGA: the binding signal is 0.158 ± 0.0109 E-score.

Take AGGCGACA: the binding signal came to 0.25 ± 0.0166 E-score.

On to CACCAGCA, for which the binding signal is 0.341 ± 0.0362 E-score.

Take AGGTGTAA: the binding signal is 0.463 ± 0.021 E-score.

Take CCCTACCC: the binding signal amounted to 0.185 ± 0.00683 E-score.

In the case of GCACACGC, the binding signal came to 0.256 ± 0.0166 E-score.
